RAD52 inh – inhibitors of human RAD52 DNA annealing; 360,000 compounds, 0.46% hits; AID 651710; inhibition, % at 18.7 µM; recombinant RAD52 DNA annealing, FRET fluorescence;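 active means every replicate showing at least 50% inhibition; inconclusive means mean inhibition at least 50% but not in every replicate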
Target sequence (P43351 whole entry, looked up): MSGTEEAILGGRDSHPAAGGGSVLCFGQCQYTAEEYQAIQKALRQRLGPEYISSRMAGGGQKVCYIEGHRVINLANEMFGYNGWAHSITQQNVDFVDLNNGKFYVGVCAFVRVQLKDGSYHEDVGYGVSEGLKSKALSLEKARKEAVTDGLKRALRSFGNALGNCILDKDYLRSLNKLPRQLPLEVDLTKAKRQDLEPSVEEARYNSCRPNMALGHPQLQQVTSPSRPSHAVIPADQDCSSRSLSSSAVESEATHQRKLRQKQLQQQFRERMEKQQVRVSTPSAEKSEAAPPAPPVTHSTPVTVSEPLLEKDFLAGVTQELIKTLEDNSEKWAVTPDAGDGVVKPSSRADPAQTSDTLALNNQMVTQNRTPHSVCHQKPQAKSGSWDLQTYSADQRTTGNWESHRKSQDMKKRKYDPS
dFosB act-1 – activators of mouse delta FosB homodimer. activation, % at 25 µM. purified delta FosB, TAMRA-CDK5 oligo fluorescence polarization; percent of positive-control signal above neutral wells. 340,000 compounds, 0.99% hits. AID 493131;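 active means mean activation above about 17%, with every replicate also reaching it, limit read from the data, passing the limit was not always enough; inconclusive means only one of the two conditions met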
INS-1E GSIS act – GLuc luminescence reporter in INS-1E cells, primary screen for activators of glucose-dependent secretion of insulin; INS-1E GLuc reporter insulin secretion, 2-3 h; activation, % at 16.6 µM; 370,000 compounds, 0.61% hits; AID 743287;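 active means lowest replicate activation of at least 40%, so every replicate reaches that level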
MLL AF4-AF9 inh – blocks AF4 peptide binding to human AF9 | AlphaScreen, biotin-AF4 peptide binding to FLAG-AF9 | inhibition, % at 10 µM | 350,000 compounds, 0.47% hits | AID 651704;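 active means every replicate reaching a set inhibition limit, whatever the replicate mean, cut at about 25% in these data; inconclusive means mean inhibition reaches that limit but some replicates miss it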
RAD54 branch – inhibitors of human RAD54 branch migration | Q92698 | RAD54 Holliday junction branch migration, FAM/BHQ fluorescence | inhibition, % at 10.4 µM | 360,000 compounds, 0.14% hits | AID 602329;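 active means mean normalized replicate activity at least 40 and at least half of replicates scoring 40 or more; inconclusive means only one of the two criteria met; inactive means mean below 40 and under half of replicates reaching 40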;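 further: inhibitors cause a drop in the FAM fluorescence signal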
DENV2 CPE – inhibitors of DENV2 cytopathic effect. DENV2-infected cells, cytopathic effect rescue, plate reader. 350,000 compounds, 1.7% hits. CPE inhibition, % at 9.99 µM; in the data active means CPE inhibition above about 20%, passing the limit was not always enough; inconclusive means no clear call, values can overlap the other calls; tested in BHK-21 cells
dFosB act-2 – activators of mouse delta FosB homodimer DNA binding; AID 588690; shares compounds with dFosB act-1; activation, % at 24.9 µM; 2,400 tested, under 10 active; purified delta FosB, TAMRA-CDK5 oligo fluorescence polarization; normalised: neutral wells 0, positive control 100;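 active means highest replicate activation at or above 34% and every replicate reaching that threshold; inconclusive means meets only one of the two criteria; inactive means meets neither criterion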;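 further: higher polarization means more probe DNA bound by delta FosB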
A number is an active result; - = inactive; ? = inconclusive; . = no result shown. A selection: hits, their analogues and other compounds. The true share with any hit is near 3.1%.

SMILES	RAD52 inh	dFosB act-1	INS-1E GSIS act	MLL AF4-AF9 inh	RAD54 branch	DENV2 CPE	dFosB act-2
Cc1ccc(S(=O)(=O)Nc2cccc3c2O[C@@H](CN(C)S(C)(=O)=O)[C@@H](C)CN([C@H](C)CO)C3=O)cc1	-	.	-	-	-	-	.
CN1/C(=C/C=N/n2cnnc2)C(C)(C)c2ccccc21	.	20.1	.	.	.	.	-
CC(=O)c1sc(NC(=O)c2ccc(C)c(C)c2)nc1C	-	23.5	-	-	.	-	-
COc1ccc(-c2nn(C)c(=O)c3ccccc23)cc1NC(=O)Cn1nc(-c2ccccc2)c2ccccc2c1=O	.	19	-	.	-	.	-
Cc1cccc(-n2nnnc2SCC(=O)N(CC(C)C)c2c(N)n(CC(C)C)c(=O)[nH]c2=O)c1	-	32	.	-	.	-	-
O=C(NC1CCCCC1)N1CC2(C1)[C@H](c1ccccc1)[C@H](CO)N2CC1CCOCC1	-	.	-	-	.	-	.
Cc1ccc(OCCn2c(C)c(/C=N/n3cnnc3)c3ccccc32)cc1	.	31	.	.	-	.	-
NS(=O)(=O)c1ccc(CNC(=O)c2cc(-c3cccnc3)nc3ccc(Cl)cc23)cc1	-	-	-	-	-	-	.
CCOC(=O)c1c(N)c(C#N)c2n1CCCCC2	.	-	.	.	-	.	.
C[C@@]12C(=O)Nc3ccc(Br)cc3C(=O)N1[C@H]1c3cc(Br)ccc3OC[C@@H]1[C@@H]2c1ccccc1	-	38	-	-	-	-	-
CO[C@H]1CC[C@H]2CCN(C)C(=O)C[C@H](c3ccccc3)CN(C)C(=O)c3cc(C#N)ccc3OC[C@H]1O2	-	.	-	-	-	-	.
COc1cc(NC(=O)c2cc([N+](=O)[O-])ccc2NC(=O)CNCc2ccccn2)cc(OC)c1	-	35.5	-	-	-	-	-
O=C(Nc1ccc(Cl)cc1)Nc1nc(-c2sccc2Br)cs1	.	27	-	.	.	.	-
COc1ccc2nc(NC(=O)Nc3cccc4ccccc34)sc2c1	-	56.7	-	-	.	-	-
O=C(C[C@@H]1CC[C@@H]2[C@H](COC[C@@H](O)CN2S(=O)(=O)c2cccc(Cl)c2)O1)N1CCCCC1	-	.	-	-	-	-	.
C[C@H](CO)N1C[C@H](C)[C@@H](CN(C)C(=O)c2ccccc2)Oc2ncc(C#CC3CC3)cc2C1=O	-	.	-	-	-	-	.
COc1cccc(NC(=O)N[C@H]2CC[C@@H](CC(=O)Nc3ccc(-c4ccccc4)cc3)O[C@@H]2CO)c1	-	.	-	-	-	-	.
Cc1noc(C)c1S(=O)(=O)N(C)C[C@H]1Oc2ccc(NC(=O)CCCN(C)C)cc2C(=O)N([C@H](C)CO)C[C@H]1C	-	.	-	-	-	-	.
COc1ccccc1NC(=O)N1CC[C@@H]2[C@@H](CO)N(C)c3ccc(-c4ccc(F)cc4)cc3[C@@H]21	-	.	-	-	-	-	.
Cc1ccc(N(CC(=O)NC(C)(C)C)C(=O)CNC(=O)c2cccs2)cc1	-	-	-	-	.	-	.
O=C(C1CCOCC1)N1C[C@H]2[C@@H](c3ccccc31)[C@H](CO)N2C(=O)Nc1cccc(F)c1	-	.	-	-	-	-	.
C[C@@H]1CCCCO[C@H](CN(C)C(=O)NC2CCCCC2)[C@@H](C)CN([C@@H](C)CO)C(=O)c2cc(NS(=O)(=O)c3ccccc3)ccc2O1	-	.	-	-	-	-	.
NC(=O)c1nsc(C(=O)N(c2ccccc2)C(C(=O)NCc2ccc(F)cc2)c2ccc(O)cc2)c1N (stereo not drawn)	-	44	-	-	-	?	-
Cc1ccc(NC(=O)c2nnn(CC(=O)Nc3ccc4c(c3)OCO4)c2N)cc1C	-	46	-	-	-	-	-
O=C(Nc1ccc(Br)cn1)c1cccc(-c2cc3ccccc3oc2=O)c1	-	33.7	-	-	-	-	-
C[C@@H]1CN([C@H](C)CO)C(=O)c2cc(C#C[C@@H](C)O)cnc2O[C@H]1CN(C)C(=O)Cc1ccncc1	-	.	-	-	-	-	.
C[C@@H]1CN([C@@H](C)CO)C(=O)Cc2cc(NS(=O)(=O)c3cn(C)cn3)ccc2O[C@H]1CN(C)C(=O)Nc1ccccc1	-	.	-	-	-	-	.
CCCNC(=O)CSc1nc(-c2cccs2)cc(C(F)(F)F)n1	.	-	.	.	-	.	.
O=c1[nH]c(/C(Cl)=C/c2cc(Cl)ccc2O)nc2cc(Cl)ccc12	-	31	.	-	-	-	-
COc1ccccc1NC(=O)N1CC[C@@H]2[C@H]1c1cc(-c3ccc(F)cc3)ccc1N(C)[C@H]2CO	-	.	-	-	-	-	.

Source: PubChem (Broad Institute)
